# Out of some 300,000 compounds screened, about 3,300 (1.1%) were called active. Not shown: some 6% with an inconclusive outcome. Shown is part of a subset that was picked to be rich in actives. A number with no mark means an inactive call.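 Rule for the calls: active = more than half of the replicate wells show a fall in the fluorescence ratio signal beyond about 16% (limit read from the data, passing the limit was not always enough); inconclusive = exactly half of the replicate wells pass the set limit; inactive = fewer than half of replicates pass the limit.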
# Test system: Ran GTPase (GTP-bound) - importin-beta complex
# Test: inhibitors of RanGTP-importin-beta interaction, primary screen, biochemical, FRET, CFP-Ran, YFP-importin-beta, homogeneous (AID 2216);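 note: 0% = DMSO wells and 100% = Ran loaded with GDP instead of GTP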
# Settings: cell-free CFP-Ran/YFP-importin-beta FRET ratio; hits give high values; concentration not given here
row,SMILES,inhibition
1,CCCn1nc(NS(=O)(=O)c2ccc(F)cc2)c2cc3ccccc3nc21,4.53%
2,O=C1C(=O)N(CCN2CCOCC2)C(c2ccccn2)/C1=C(/O)c1ccc(Cl)cc1 (configuration not stated),20.4% (active)
3,COc1ccc(/C=C(\C#N)C(=O)OCC(=O)N(C)C2CCS(=O)(=O)C2)cc1 (configuration not stated),1.11%
4,COc1ccc(CNS(=O)(=O)c2cc3c4c(c2)CCN4C(=O)CC3)cc1,-2.98%
5,CCN(CC(=O)Nc1c(F)cccc1F)C(=O)c1ccc(-c2ccccc2)cc1,-2.68%
6,Cc1cc(C)c(S(=O)(=O)NCC(c2ccc3c(c2)OCO3)N2CCOCC2)c(C)c1 (configuration not stated),2.24%
7,COc1ccc(C(=O)Cc2cnn(-c3ccccc3)c2)c(O)c1,17.5% (active)
8,CCC1CCCCN1CCNS(=O)(=O)c1ccc2c(c1)CCN2C(C)=O (configuration not stated),-5.25%
9,COc1cccc(/C=C/C(=O)OCC(=O)N2CCCc3ccccc32)c1,3.35%
10,NC1=NC(c2ccc([N+](=O)[O-])cc2)N(c2ccc(F)cc2)C(N)=N1 (configuration not stated),1.29%
11,O=C(Nc1nc2c(F)cc(F)cc2s1)C1COc2ccccc2O1 (configuration not stated),-1.75%
12,COc1ccccc1/C=C/C(=O)NC(=S)N1CCOCC1,-1.73%
13,CCC(=O)Nc1c(S(=O)(=O)c2ccccc2)c2nc3ccccc3nc2n1Cc1ccccc1,22.2% (active)
14,CC(=O)N1CCc2cc(S(=O)(=O)NC3CCCCC3)ccc21,2.08%
15,COc1cc2c(cc1O)[C@H](Cc1ccc(Oc3cc(C[C@@H]4NCCc5cc(OC)c(O)cc54)ccc3O)cc1)NCC2,-9.25%
16,COc1ccc(Cc2nnc(NC(=O)c3cc(OC)c(OC)c(OC)c3)s2)cc1OC,3.23%
17,C[C@@H]1O[C@@H](OC[C@H]2O[C@@H](Oc3c(-c4ccc(O)cc4)oc4cc(O)cc(O)c4c3=O)[C@H](O)[C@@H](O)[C@@H]2O)[C@H](O)[C@H](O)[C@H]1O,2.8%
18,Cc1cc(NCc2ccco2)n2c(nc3ccccc32)c1C#N,102% (active)
19,COc1ccc(C2CC(c3cccs3)=NN2C(=O)CCC(=O)O)cc1OC (configuration not stated),-4.44%
20,CCOC(=O)C1(Cc2cccc(OC)c2)CCN(Cc2csc(C(C)=O)c2)CC1,33.4% (active)
21,CCOC(=O)C1(Cc2cccc(OC)c2)CCN(C(C)CC(C)(C)O)CC1 (configuration not stated),2.47%

row,SMILES,inhibition
1,C/C=C/c1ccc(OCC(=O)OCC(=O)Nc2c(C)nn(-c3ccccc3)c2C)c(OC)c1,1.88%
2,Cc1cc(NC(C)C)n2c(nc3ccccc32)c1C#N,-3.25%
3,Cc1ccc(-c2csc(NC(=O)C3=COCCO3)n2)cc1C,2.13%
4,Clc1cccc(Cl)c1OCCOCCNCc1ccccc1,0.589%
5,CCCCn1c(N)c(N(CC(C)C)C(=O)c2cccc(S(=O)(=O)N3CCN(C(C)=O)CC3)c2)c(=O)[nH]c1=O,6.15%
6,COc1ccc(S(=O)(=O)NCCCc2ccccc2)cc1,-4.52%
7,Cc1cc2nc3c(=O)n(Cc4ccccc4)c(=O)[nH]c3nc2cc1N,-261%
8,Cc1cc(C)c2nc(N3CCCC3)c(C#N)cc2c1,2.23%
9,Cc1cccn2c(=O)c(/C=C(\C#N)C(N)=O)c(N3CCCCCC3)nc12,-1.31%
10,O=C(/C=C/c1ccc([N+](=O)[O-])o1)NNC(=O)c1ccc(F)cc1,-0.948%
11,CCCC(C)c1nnc(NC(=O)C2CC(=O)N(c3ccc(OCC)cc3)C2)s1 (configuration not stated),18.4% (active)
12,COc1ccc(C2C3=C(CCCC3=O)N(CC(=O)O)C3=C2C(=O)CCC3)cc1,61.1% (active)
13,CCCOc1ccc(Cn2ccnc2)cc1[N+](=O)[O-],22.9% (active)
14,CCOC(=O)c1cc2c(ccn2C)n1CC(=O)N1CCC(C)CC1,24.7% (active)
15,NC(N)=Nc1nc(-c2ccccc2)c2cc(Cl)ccc2n1,4.42%
16,NC(=O)CSc1nnc(NC(=O)c2ccc3ccccc3c2)s1,5.81%
17,COc1cccc(OC)c1C(=O)Nc1sc2c(c1C(N)=O)CCCC2,3.19%
18,O=c1[nH]snc1-c1c(Cl)cccc1Cl,2.52%
19,CCN(CC)c1ccc2cc(C(N)=O)/c(=N\NC(=O)c3ccncc3)oc2c1,135% (active)
20,CCOC(=O)C1=C(O)/C(=C/c2cc(C)n(-c3ccccc3)c2C)N=C1C,3.69%
21,Cc1ccc(C(=O)NCCN2CCOCC2)cc1C,-1.81%

row,SMILES,inhibition
1,CCOC(=O)c1oc2c(CN3CCN(CCO)CC3)c(O)c(CC)cc2c(=O)c1-c1nc2ccccc2s1,16.5% (active)
2,O=C(c1ccc(F)cc1)N1CCC(C(=O)N2CCN(S(=O)(=O)c3ccccc3Br)CC2)CC1,4.17%
3,Cc1ccccc1-c1nc(C#N)c(NCc2ccco2)o1,-0.838%
4,O=C(Cc1ccc(-n2c(=O)[nH]c3ccccc3c2=O)cc1)N1CCN(c2cccc(Cl)c2)CC1,2.52%
5,COc1ccc(/C=N/Nc2cc(N3CCOCC3)nc(C)n2)c(OC)c1,-3.31%
6,N=c1oc2ccccc2cc1C(=O)NCc1ccccc1,2.48%
7,CCN(CC)C(=O)c1sc(NC(=O)c2ccco2)c(C#N)c1C,5.09%
8,COc1cc(C(=O)N(C)Cc2cccc(OC)c2OC)ccc1OCC(=O)Nc1cccc(C(F)(F)F)c1,-1%
9,CC(C)c1cc(NCc2ccccn2)n2c(nc3ccccc32)c1C#N,51% (active)
10,CCS(=O)(=O)Nc1cc(C(=O)OC)ccc1C(=O)OC,4.57%
11,CSc1nc(C)cc(SC(C(C)=O)C(=O)Nc2ccccc2)n1 (configuration not stated),-3.65%
12,CCCc1cc(=O)oc2c(C)c(OC(C)C(=O)NCC(O)c3ccccc3)ccc12 (configuration not stated),1.81%
13,COc1ccc(S(=O)(=O)N2CCCCC2)cc1NC(=O)c1cc([N+](=O)[O-])ccc1N1CCOCC1,8.1%
14,CCOC(=O)/C(C#N)=C/c1ccc(OCC(=O)Nc2ccccc2)c(OC)c1,1.23%
15,Cc1cc(NC(=O)COc2ccc(Cl)cc2Cl)n(CCC#N)n1,0.324%
16,Cc1cc(S(=O)(=O)c2cc3ccc(O)c(C)c3oc2=O)ccc1F,132% (active)
17,Cc1ccc(/C=C(\C#N)C(=O)Nc2cccc3ncccc23)o1,24.4% (active)
18,O=C(Nc1ccc(N2CCCCC2)cc1)c1cc(S(=O)(=O)N2CCOCC2)ccc1F,-0.386%
19,CCOCCCNC(=O)c1cc2c(=O)n3ccccc3nc2s1,-3.33%
20,CCOc1cc(C(=O)Nc2ccc(S(=O)(=O)Nc3cnc4ccccc4n3)cc2)cc(OCC)c1OCC,7.91%
